The supplement of paper PMC8728848
This excerpt belongs to a sample that is enriched for the strongest signals.

Tests used:
Test in all cases: glycan array binding signal (z-score within array); higher = stronger binding
Details in all cases: glycan notation: IUPAC condensed, linker removed
Fuc(a1-2)Gal(b1-3)GalNAc = molecular target: Fuc(a1-2)Gal(b1-3)GalNAc
Procedure, shortened: (§1)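 Glycan array binding is given as a within-array Z-score, which can be read as non-binding when negative. The arrays, 3228 of them, came from the Consortium for Functional Glycomics database and were retained only where the protein sequence was available. Z-scores were averaged across arrays of the same protein sequence at different concentrations or buffers and across linkers.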

[1] = molecular target: Fuc(a1-2)Gal(b1-3)GlcNAc(b1-3)[Fuc(a1-3)[Gal(b1-4)]GlcNAc(b1-6)]Gal(b1-4)Glc
Procedure, shortened: as §1

[2] = molecular target: Fuc(a1-2)Gal(b1-3)[Fuc(a1-4)]GlcNAc(b1-2)Man(a1-3)[Fuc(a1-2)Gal(b1-3)[Fuc(a1-4)]GlcNAc(b1-2)Man(a1-6)]Man(b1-4)GlcNAc(b1-4)GlcNAc
Procedure, shortened: as §1

[3] = molecular target: Fuc(a1-2)Gal(b1-3)[Fuc(a1-4)]GlcNAc(b1-3)[Gal(b1-4)GlcNAc(b1-6)]Gal(b1-4)Glc
Procedure, shortened: as §1

Fuc(a1-2)Gal(b1-4)Glc = molecular target: Fuc(a1-2)Gal(b1-4)Glc
Procedure, shortened: as §1

[4] = molecular target: Fuc(a1-2)Gal(b1-4)[Fuc(a1-3)]GlcNAc(b1-2)Man(a1-3)[Fuc(a1-2)Gal(b1-4)[Fuc(a1-3)]GlcNAc(b1-2)Man(a1-6)]Man(b1-4)GlcNAc(b1-4)GlcNAc
Procedure, shortened: as §1

[5] = molecular target: Fuc(a1-2)[Gal(a1-3)]Gal(b1-4)GlcNAc
Procedure, shortened: as §1

[6] = molecular target: Fuc(a1-2)[GalNAc(a1-3)]Gal(b1-3)GlcNAc(b1-2)Man(a1-3)[Fuc(a1-2)[GalNAc(a1-3)]Gal(b1-3)GlcNAc(b1-2)Man(a1-6)]Man(b1-4)GlcNAc(b1-4)GlcNAc
Procedure, shortened: as §1

[7] = molecular target: Fuc(a1-2)[GalNAc(a1-3)]Gal(b1-4)GlcNAc(b1-3)Gal(b1-4)GlcNAc
Procedure, shortened: as §1

[8] = molecular target: Fuc(a1-2)[GalNAc(a1-4)]Gal(b1-4)GlcNAc
Procedure, shortened: as §1

[9] = molecular target: Fuc(a1-3)[Gal(b1-4)]GlcNAc(b1-3)GalNAc
Procedure, shortened: as §1

Gal(a1-3)Gal(b1-4)GlcNAc = molecular target: Gal(a1-3)Gal(b1-4)GlcNAc
Procedure, shortened: as §1

[10] = molecular target: Gal(a1-3)Gal(b1-4)[Fuc(a1-3)]GlcNAc(b1-2)Man(a1-3)[Gal(a1-3)Gal(b1-4)[Fuc(a1-3)]GlcNAc(b1-2)Man(a1-6)]Man(b1-4)GlcNAc(b1-4)GlcNAc
Procedure, shortened: as §1

Gal(a1-3)GalNAc = molecular target: Gal(a1-3)GalNAc
Procedure, shortened: as §1

[11] = molecular target: Gal(a1-4)Gal(b1-3)GlcNAc(b1-2)Man(a1-3)[Gal(a1-4)Gal(b1-3)GlcNAc(b1-2)Man(a1-6)]Man(b1-4)GlcNAc(b1-4)GlcNAc
Procedure, shortened: as §1

[12] = molecular target: Gal(b1-3)GlcNAc(b1-2)Man(a1-3)[Gal(b1-3)GlcNAc(b1-2)Man(a1-6)]Man(b1-4)GlcNAc(b1-4)GlcNAc
Procedure, shortened: as §1

[13] = molecular target: Gal(b1-3)GlcNAc(b1-3)Gal(b1-4)GlcNAc(b1-6)[Gal(b1-3)GlcNAc(b1-3)]Gal(b1-4)Glc
Procedure, shortened: as §1

[14] = molecular target: Gal(b1-3)[Fuc(a1-4)]GlcNAc(b1-3)Gal(b1-4)GlcNAc
Procedure, shortened: as §1

Gal(b1-4)Glc6S = molecular target: Gal(b1-4)Glc6S
Procedure, shortened: as §1

[15] = molecular target: Gal(b1-4)GlcNAc(b1-3)Gal(b1-4)GlcNAc
Procedure, shortened: as §1

[16] = molecular target: Gal(b1-4)GlcNAc(b1-3)[Gal(b1-4)GlcNAc(b1-6)]GalNAc
Procedure, shortened: as §1

[17] = molecular target: GalNAc(b1-3)Gal(a1-6)Gal(b1-4)Glc
Procedure, shortened: as §1

[18] = molecular target: GlcNAc(b1-2)Man(a1-3)[GlcNAc(b1-2)Man(a1-6)]Man(b1-4)GlcNAc(b1-4)GlcNAc
Procedure, shortened: as §1

GlcNAc(b1-3)Man = molecular target: GlcNAc(b1-3)Man
Procedure, shortened: as §1

Kdn(a2-3)Gal(b1-4)Glc = molecular target: Kdn(a2-3)Gal(b1-4)Glc
Procedure, shortened: as §1

[19] = molecular target: Man(a1-2)Man(a1-3)[Man(a1-2)Man(a1-6)]Man
Procedure, shortened: as §1

Man(a1-3)[Man(a1-6)]Man = molecular target: Man(a1-3)[Man(a1-6)]Man
Procedure, shortened: as §1

[20] = molecular target: Neu5Ac(a2-3)Gal(b1-3)GalNAc(b1-4)[Neu5Ac(a2-3)]Gal(b1-4)Glc
Procedure, shortened: as §1

Neu5Ac(a2-3)Gal(b1-4)Glc = molecular target: Neu5Ac(a2-3)Gal(b1-4)Glc
Procedure, shortened: as §1

[21] = molecular target: Neu5Ac(a2-3)Gal(b1-4)GlcNAc(b1-3)Gal(b1-4)GlcNAc
Procedure, shortened: as §1

[22] = molecular target: Neu5Ac(a2-3)Gal(b1-4)[Fuc(a1-3)]GlcNAc(b1-3)GalNAc
Procedure, shortened: as §1

[23] = molecular target: Neu5Ac(a2-3)Gal(b1-4)[Fuc(a1-3)]GlcNAc(b1-6)[Gal(b1-3)]GalNAc
Procedure, shortened: as §1

[24] = molecular target: Neu5Ac(a2-3)Gal(b1-4)[Fuc(a1-3)]GlcNAc(b1-6)[Neu5Ac(a2-3)Gal(b1-3)]GalNAc
Procedure, shortened: as §1

[25] = molecular target: Neu5Ac(a2-3)GalNAc(b1-4)GlcNAc
Procedure, shortened: as §1

[26] = molecular target: Neu5Ac(a2-3)[Neu5Ac(a2-6)]GalNAc
Procedure, shortened: as §1

[27] = molecular target: Neu5Ac(a2-6)Gal(b1-4)GlcNAc
Procedure, shortened: as §1

[28] = molecular target: Neu5Ac(a2-6)Gal(b1-4)GlcNAc(b1-3)Gal(b1-4)GlcNAc(b1-3)Gal(b1-4)GlcNAc
Procedure, shortened: as §1

[29] = molecular target: Neu5Ac(a2-8)Neu5Ac(a2-3)[GalNAc(b1-4)]Gal(b1-4)Glc
Procedure, shortened: as §1

[30] = molecular target: Neu5Ac9Ac(a2-6)Gal(b1-4)GlcNAc
Procedure, shortened: as §1

[31] = molecular target: Neu5Gc(a2-6)Gal(b1-4)GlcNAc
Procedure, shortened: as §1

B1: SAG3 (Toxoplasma gondii), Q9BJ39 (protein)
chain: MQLWRRRAAGPASLGRQSLPLGCFFAAFGLCVLSAILGTGERGLFVAAGNSRRKITYFGTLTQKAPNWYRCSSTRAKEEVVGHVTLNKEHPDMTIECVDDGLGGEFLPLEGARSSYPRVCHIDAKDQDDCERNRGFLTDYIPGAKQYWYKIEKVEQNGEQSVLYKFTVPWILLPPAKQRYKVGCRYPNHEYCFVEVTVEPTPPMVEGKRVTCGYSESGPVNLEVDLSKNANFIEIRCGEQHHPQPSTYTLQYCSGDSVDPQKCSPQSLTNIFYDYSSSWWKGKLNGPDGATLTIPPGGFPEEDKSFLVGCSLTVDGPPFCNVKVRVAGNPRKWERGGGGHPGSGGLQPGTDGETQAGTGSSAGASSRMASVALAFLLGLLVHVAA
Fuc(a1-2)Gal(b1-3)GalNAc
  glycan array binding signal (z-score): -0.359
[1]
  glycan array binding signal (z-score): 0.235
[2]
  glycan array binding signal (z-score): 6.32
[3]
  glycan array binding signal (z-score): 0.4
Fuc(a1-2)Gal(b1-4)Glc
  glycan array binding signal (z-score): -0.397
[4]
  glycan array binding signal (z-score): 2.31
[5]
  glycan array binding signal (z-score): 0.112
[6]
  glycan array binding signal (z-score): -0.473
[7]
  glycan array binding signal (z-score): -0.084
[8]
  glycan array binding signal (z-score): -0.046
[9]
  glycan array binding signal (z-score): 2.86
Gal(a1-3)Gal(b1-4)GlcNAc
  glycan array binding signal (z-score): -0.223
[10]
  glycan array binding signal (z-score): 4.74
Gal(a1-3)GalNAc
  glycan array binding signal (z-score): -0.176
[11]
  glycan array binding signal (z-score): -0.051
[12]
  glycan array binding signal (z-score): 0.157
[13]
  glycan array binding signal (z-score): 0.551
[14]
  glycan array binding signal (z-score): -0.077
Gal(b1-4)Glc6S
  glycan array binding signal (z-score): -0.304
[15]
  glycan array binding signal (z-score): 0.013
[16]
  glycan array binding signal (z-score): -0.475
[17]
  glycan array binding signal (z-score): -0.162
[18]
  glycan array binding signal (z-score): -0.352
GlcNAc(b1-3)Man
  glycan array binding signal (z-score): 0.13
Kdn(a2-3)Gal(b1-4)Glc
  glycan array binding signal (z-score): 0.107
[19]
  glycan array binding signal (z-score): -0.088
Man(a1-3)[Man(a1-6)]Man
  glycan array binding signal (z-score): 0.34
[20]
  glycan array binding signal (z-score): -0.184
Neu5Ac(a2-3)Gal(b1-4)Glc
  glycan array binding signal (z-score): -0.168
[21]
  glycan array binding signal (z-score): -0.053
[22]
  glycan array binding signal (z-score): 16
[23]
  glycan array binding signal (z-score): 3.05
[24]
  glycan array binding signal (z-score): 2.02
[25]
  glycan array binding signal (z-score): -0.469
[26]
  glycan array binding signal (z-score): -0.226
[27]
  glycan array binding signal (z-score): -0.372
[28]
  glycan array binding signal (z-score): -0.049
[29]
  glycan array binding signal (z-score): 2.27
[30]
  glycan array binding signal (z-score): 0.292
[31]
  glycan array binding signal (z-score): -0.387
